The text below walks through data of PubChem BioAssay (EPA / NIEHS).

Read-out in experiment [1]: X-box binding protein 1 (XBP1), XBP1 (gene 7494)
The experiment can be described thus: LTEA_HepaRG_XBP1: Life Technologies and Expression Analysis (LTEA) Assay for X-box binding protein 1 (XBP1) using HepaRG (AID 2283540; active means hit-call score of the fitted dose curve at least 0.9, where 1 is the maximum; inactive means score below 0.9). The note with it: mRNA level, 48 h; actives raise or lower the signal. A digest of the protocol: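 HepaRG, 48 h exposure, 8-pt half-log CRC top 100 uM, 0.5% DMSO vehicle, duplicates. Readout: TaqMan qRT-PCR of XBP1 mRNA, housekeeping-normalised (ACTB/GAPDH/POLR2A); bidirectional fit vs DMSO baseline.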

Experiment [2] in a line: LTEA_HepaRG_LDH_cytotoxicity: Cytotoxicity Assessment in the Life Technologies and Expression Analysis (LTEA) Assay (AID 2283563). A digest of the protocol: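 HepaRG (human liver line), 48 h exposure, 8-pt half-log series from 100 uM, 0.5% DMSO vehicle, duplicates. Read-out: LDH in spent medium. Positive-direction fit vs DMSO baseline.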
Experiment [3] is described as follows: Tanguay_ZF_120hpf_MORT_legacy: (Legacy) Oregon State University Tanguay Lab 120 Hour Post-fertilization zebrafish Assay for Mortality (AID 2283633).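 On AC50: fitted as increase in binary mortality versus DMSO negative control.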 A digest of the protocol:
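Brightfield scoring of embryo death (binary) at 24 and 120 hpf; static exposure 6–120 hpf, 28C, sealed and foil-covered. Pronase-dechorionated 5D wild-type larvae, single embryo per well. DMSO 0.64% v/v; trimethyltin chloride 5uM positive control.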

Experiment [4] is described as follows: Tanguay_ZF_120hpf_YSE_legacy: (Legacy) Oregon State University Tanguay Lab 120 Hour Post-fertilization zebrafish Assay for Yolk Sac Edema (AID 2283634).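 On AC50: actives raise the incidence of yolk sac edema above the DMSO baseline.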 A digest of the protocol: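 Binary brightfield scoring of yolk sac edema at 120 hpf; DMSO baseline, gain-of-signal fitting. Dechorionated 5D larvae, one per well, static exposure 6–120 hpf, 28C, 0.64% DMSO. Dead embryos not scored.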

Experiment [5] can be described thus: Tanguay_ZF_120hpf_AXIS_legacy: (Legacy) Oregon State University Tanguay Lab 120 Hour Post-fertilization zebrafish Assay for Body Axis Malformation (AID 2283635).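 On AC50: potency for an increased fraction of larvae scored with body axis malformation.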 A digest of the protocol: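 Embryos: 5D wild-type, pronase-dechorionated 4 hpf; static exposure 6–120 hpf, 28C, sealed, dark, 1 embryo/well, 0.64% DMSO. 120 hpf axis malformation scored present/absent; dead embryos excluded. Analysed as gain of signal vs DMSO.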

Experiment [6] is described as follows: Tanguay_ZF_120hpf_EYE_legacy: (Legacy) Oregon State University Tanguay Lab 120 Hour Post-fertilization zebrafish Assay for Eye Malformation (AID 2283636).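 Further: binary presence or absence of eye malformation scored by brightfield in 120 hpf larvae.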 A digest of the protocol: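 5D wild-type embryos, pronase-dechorionated at 4 hpf; static exposure 6–120 hpf, 28C, dark; DMSO 0.64% final; 5uM trimethyltin chloride positive control. Binary eye-defect scoring at 120 hpf; dead embryos not scored.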

Experiment [7] can be described thus: Tanguay_ZF_120hpf_SNOU_legacy: (Legacy) Oregon State University Tanguay Lab 120 Hour Post-fertilization zebrafish Assay for Snout Malformation (AID 2283637). A digest of the protocol:
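Binary brightfield scoring of snout malformation at 120 hpf. Dechorionated 5D wild-type embryos, one per well, static exposure from 6 hpf at 28C, sealed and dark; final DMSO 0.64% (vol/vol), DMSO as baseline; 5uM trimethyltin chloride positive control.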

Experiment [8] in a line: Tanguay_ZF_120hpf_JAW_legacy: (Legacy) Oregon State University Tanguay Lab 120 Hour Post-fertilization zebrafish Assay for Jaw Malformation (AID 2283638).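 On AC50: active means more embryos with jaw malformation than DMSO controls.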 A digest of the protocol:
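Binary jaw-malformation calls at 120 hpf by brightfield imaging; DMSO (0.64% v/v) = baseline. Embryos: 5D wild-type, pronase-dechorionated, one per well from 6 hpf, static exposure, 28C, sealed, dark.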

Experiment [9] in a line: Tanguay_ZF_120hpf_PE_legacy: (Legacy) Oregon State University Tanguay Lab 120 Hour Post-fertilization zebrafish Assay for Pericardial Edema (AID 2283640).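 On AC50: potency for increased incidence of pericardial edema versus DMSO baseline.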 A digest of the protocol: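 Static waterborne exposure, 5D wild-type embryos, 28C, to 120 hpf; final DMSO 0.64% (vol/vol). Binary PE call at 120 hpf by brightfield; fitted upward vs DMSO baseline. 5uM trimethyltin chloride as positive control.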

A short description of experiment [10]: Tanguay_ZF_120hpf_BRAI_legacy: (Legacy) Oregon State University Tanguay Lab 120 Hour Post-fertilization zebrafish Assay for Brain Malformation (AID 2283641). A digest of the protocol: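 Read-out: binary brain morphology call at 120 hpf (brightfield), fitted in gain-of-signal direction vs DMSO. Wild-type Tropical 5D embryos, static exposure, 28C, 0.64% DMSO final; 5uM trimethyltin chloride as positive control.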

Experiment [11] can be described thus: TOX21_p53_BLA_p2_viability: Viability Assessment in the Tox21 HCT-116 p53 Agonism Beta-lactamase Assay, Phase 2 (AID 2283591).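 Further: actives lower the ATP signal meaning cytotoxicity.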 A digest of the protocol: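 HCT116 p53-bla cells, 4000/well, dosed after 5 h plating (217-fold dilution of DMSO stocks) and incubated 16 h at 37C. Viability taken as cellular ATP by CellTiter-Glo luminescence after 30 min RT; signal loss marks cytotoxicity.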

Experiment [12] addresses Cellular tumor antigen p53 (Homo sapiens) (UniProt P04637). The experiment can be described thus: TOX21_p53_BLA_p2_ratio: Tox21 HCT-116 p53 Agonism Beta-lactamase Assay, Ratio, Phase 2 (AID 2283592). A digest of the protocol: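 Readout: blue/green (460/530 nm) FRET emission ratio after 2 h CCF4-AM loading at room temperature, excitation 405 nm. HCT116 p53 bla cells, 16 h compound exposure at 37C, 5% CO2; agonist direction fitted against DMSO baseline.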

Experiment [13] can be described thus: TOX21_p53_BLA_p4_viability: Viability Assessment in the Tox21 HCT-116 p53 Agonism Beta-lactamase Assay, Phase 4 (AID 2283597).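 Further: hits lower the luminescence signal meaning cytotoxicity.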 A digest of the protocol: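 ATP content by CellTiter-Glo luminescence, 30 min RT, read after the beta-lactamase ratio step. Cells: HCT116, 4000/well, compound added after 5 h, exposure 16 h at 37C. Signal loss = reduced viability.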

Experiment [14] concerns the target Cellular tumor antigen p53 (Homo sapiens) (UniProt P04637). Kind of experiment: TOX21_p53_BLA_p5_ratio: Tox21 HCT-116 p53 Agonism Beta-lactamase Assay, Ratio, Phase 5 (AID 2283599). A digest of the protocol: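 HCT-116 p53-bla cells (4000/well) plated 5 h, dosed with compound (217-fold DMSO dilution) for 16 h at 37 C; CCF4-AM substrate 2 h at room temperature. Activity is the 460/530 nm emission ratio (405 nm excitation), fitted in gain-of-signal direction versus DMSO.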

Experiment [15] has the same target. Kind of experiment: TOX21_p53_BLA_p4_ratio: Tox21 HCT-116 p53 Agonism Beta-lactamase Assay, Ratio, Phase 4 (AID 2283601). A digest of the protocol:
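HCT-116 p53 beta-lactamase reporter cells (4000/well) preincubated 5 h, then compound (217-fold dilution of DMSO stock) for 16 h at 37C. CCF4-AM substrate added 2 h at room temperature; 460/530 nm emission ratio fitted upward versus DMSO.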

The target is the same in experiment [16]. The experiment can be described thus: TOX21_p53_BLA_p3_ratio: Tox21 HCT-116 p53 Agonism Beta-lactamase Assay, Ratio, Phase 3 (AID 2283596). A digest of the protocol: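 Cells were seeded at 4000/well, rested 5 h at 37C, then dosed with DMSO compound solutions (217-fold dilution) for 16 h. CCF4-AM substrate was loaded for 2 h at room temperature, and the 460/530 nm emission ratio was fitted for gain of signal versus DMSO.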

Experiment [17] can be described thus: Tanguay_ZF_120hpf_OTIC_legacy: (Legacy) Oregon State University Tanguay Lab 120 Hour Post-fertilization zebrafish Assay for Otic Vesicle Malformation (AID 2283639). A digest of the protocol:
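Wild-type zebrafish larvae, whole-embryo exposure from early stage to 120 hpf at 28C. Binary brightfield scoring of otic vesicle morphology, fitted in the positive direction against the DMSO baseline.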

Experiment [18] in a line: TOX21_p53_BLA_p5_viability: Viability Assessment in the Tox21 HCT-116 p53 Agonism Beta-lactamase Assay, Phase 5 (AID 2283600). A digest of the protocol: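 ATP luminescence (CellTiter-Glo, 30 min, RT) served as the viability read-out, with loss of signal indicating cytotoxicity. Compounds in DMSO were pinned at a 217-fold dilution onto 4000 cells/well and incubated 16 h, 37C.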

The structures appear in SMILES notation. Records with an inconclusive call do not appear. The source made the active and inactive calls. How the source made its calls, unless noted: active means hit-call score of the fitted dose curve at least 0.9, where 1 is the maximum; inconclusive means response in the unintended direction; inactive means score below 0.9.

Cellular tumor antigen p53 (Homo sapiens), sequence (P04637 whole entry, looked up): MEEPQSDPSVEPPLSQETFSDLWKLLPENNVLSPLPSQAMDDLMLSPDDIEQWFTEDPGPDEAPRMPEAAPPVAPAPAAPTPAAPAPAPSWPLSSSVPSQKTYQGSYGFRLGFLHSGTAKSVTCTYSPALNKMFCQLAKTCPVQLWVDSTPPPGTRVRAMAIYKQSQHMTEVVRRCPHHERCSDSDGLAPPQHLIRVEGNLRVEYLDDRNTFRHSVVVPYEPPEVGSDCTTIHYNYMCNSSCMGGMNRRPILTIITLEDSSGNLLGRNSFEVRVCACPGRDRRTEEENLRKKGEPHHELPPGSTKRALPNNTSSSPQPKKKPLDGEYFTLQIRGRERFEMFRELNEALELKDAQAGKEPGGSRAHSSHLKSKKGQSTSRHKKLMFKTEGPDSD

With `CCOc1cc(C(C)(C)C)ccc1C1COC(c2c(F)cccc2F)=N1` (stereo not given), the compound was called inactive in [1], in experiment [2], in experiment [3], in experiment [4], in experiment [5] and in [6]. Besides, the call in [7], in [8], in experiment [9] and in experiment [10] was inactive.
Consider `Clc1nc(Cl)nc(Nc2ccccc2Cl)n1`, for which the outcome in [1], in experiment [2], in experiment [11], in experiment [12], in experiment [13] and in [14] was inactive. Also, the outcome in experiment [15], in experiment [3], in experiment [4], in experiment [5], in experiment [6] and in experiment [8] was inactive. For the same compound, the compound was classed as inactive in experiment [9].
In the case of `COCC(C)N(C(=O)CCl)c1c(C)csc1C` (stereo not given), the compound was called inactive in [1], in experiment [2], in experiment [11], in experiment [12], in experiment [16] and in [13]. For the same compound, the outcome in [14] and in experiment [15] was inactive. In addition, the AC50 in experiment [3] is 36.4 µM (active); in experiment [4], 18.3 µM (active); in [5], 27.3 µM (active); in experiment [6], 24.8 µM (active); in [7], 8.23 µM (active); in experiment [8] it was 25.6 µM (active). For the same compound, the values for the AC50 in experiment [17], in experiment [9] and in experiment [10] were 8.94 µM (active), 31 µM (active) and 8.88 µM (active), respectively.
As for `COC(=O)NC(=S)Nc1ccccc1NC(=S)NC(=O)OC`, the result in experiment [1], in experiment [2], in experiment [11], in experiment [12], in experiment [14] and in [15] was inactive. The result in experiment [3], in experiment [5], in [6], in experiment [8] and in experiment [17] was inactive. Besides, the AC50 in experiment [4] is 47.7 µM (active); in experiment [7] it was 50.3 µM (active); in experiment [9], 52.6 µM (active).
As to `COc1cc(Cl)c(OC)cc1Cl`, the compound was called inactive in experiment [1], in experiment [2], in experiment [12], in experiment [16], in experiment [14] and in [3]. Besides, the compound was called inactive in [4], in experiment [5], in experiment [6], in [7], in [8] and in experiment [17]. The compound was classed as inactive in experiment [9] and in experiment [10].
With `Cc1cnc(C2=NC(C)(C(C)C)C(=O)N2)c(C(=O)O)c1` (stereo not given), the outcome in experiment [1], in experiment [2], in experiment [13], in experiment [18], in experiment [3] and in experiment [4] was inactive. Also, the result in experiment [5], in experiment [6], in experiment [7], in experiment [8], in [17] and in experiment [9] was inactive. Also, the compound was called inactive in experiment [10].
Consider `CNC(=O)N(C)c1nnc(C(C)(C)C)s1`, for which the result in experiment [1], in experiment [2], in [11], in experiment [12], in experiment [16] and in [13] was inactive. Besides, the result in [14], in experiment [15], in [3], in experiment [6], in [7] and in experiment [8] was inactive. The call in experiment [17], in experiment [9] and in experiment [10] was inactive.
`Cc1nc(N(C)C)nc(OC(=O)N(C)C)c1C`: the result in experiment [1], in experiment [2], in [3], in [4], in experiment [5] and in experiment [6] was inactive. Besides, the outcome in [7], in experiment [8], in [17] and in experiment [9] was inactive.
As to `CC(C)Nc1nc(Cl)nc(NC(C)C)n1`, the result in [1], in experiment [2], in [12], in [16], in [15] and in [3] was inactive. Also, the outcome in experiment [4], in [5], in experiment [6], in experiment [7], in experiment [8] and in experiment [17] was inactive. For the same compound, the outcome in experiment [9] and in experiment [10] was inactive.
